This is an account of results in PubChem BioAssay.

Structures are written as SMILES. Inconclusive results are not listed. The source made the active and inactive calls. Rule as the data show it, unless noted: active = inhibition above about 80%; inactive = the rest.

Experiment [1] can be described thus: growth inhibition of DIPG glioma cells, dose response, cell-based, SU-DIPG-XVII, MIPE5.0, CellTiter-Glo, qHTS (AID 1347060; cut-off not given, nearly all actives have AC50 up to about 26 µM;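 as to AC50: cells exposed to compound for 48 hours before viability readout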). The following applies: SU-DIPG-XVII viability, CellTiter-Glo ATP luminescence. In general terms: Cellular ATP, detected with luciferase, serves as a proxy for viable cell number.
Experiment [2] is described as follows: JHH-DIPG-1 glioma cell viability, MIPE5.0 library, CellTiter-Glo luminescence, qHTS (AID 1347067; cut-off not given, nearly all actives have AC50 up to about 26 µM;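 also: cells exposed to compound for 48 hours before readout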). The following applies: JHH-DIPG-1 glioma viability, CellTiter-Glo ATP luminescence.
A short description of experiment [3]: viability loss in pontine glioma line – cell-based, SU-DIPG-XXV, MIPE5.0, CellTiter-Glo, qHTS, dose response (AID 1347065; cut-off not given, nearly all actives have AC50 up to about 26 µM;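 also: cells exposed to compound for 48 hours before ATP readout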). The following applies: CellTiter-Glo ATP luminescence.
A short description of experiment [4]: sensitizers of A549 cells to miR-34 induction, primary screen, imaging, A549 dox-inducible miR-34, nuclei and caspase counts (AID 1347080;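 active = compounds whose cell count with miR-34 switched on is under 0.7 times the count with it off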). The following applies: A549 miR-34 inducible, Hoechst nuclei count, 48 h.
Experiment [5] in a line: survival rescue of mitochondrial mutant cells in low glucose, primary screen, MELAS cybrids, Rieske KO mouse fibroblasts, CellTiter-Glo (AID 1508586;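 active = mean z-score across replicates of 1.96 or higher in either the MELAS or the Rieske mutant cell line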;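 also: z relative to plate mean and SD of compound and empty wells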).
A short description of experiment [6]: SU-DIPG-XXV glioma cell viability, MIPE5.0 library, qHTS (AID 1347068; cut-off not given, nearly all actives have IC50 up to about 30 µM). For orientation: qHTS replaces the single test concentration by a dilution series.
Experiment [7] in a line: modifiers of HSF1 nuclear foci, imaging, Selleck Cancer Library (AID 1347162; in the data active = plate-normalised HSF1 focus index below about 0.46). Particulars: human cells, at 10 µM; SSMD: measured here: HSF1 foci SSMD mean; cell count: measured here: cell number; plate-normalised HSF1 focus index: stronger effect = lower value.
Experiment [8] can be described thus: LFS_MB_P medulloblastoma growth inhibition, cell-based, chromothripsis tumors, cisplatin or BGB combos (AID 1671449).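 Also: cells exposed for 96 hours; 0% = vehicle DMSO and 100% = killing by high DMSO.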 Particulars: LFS_MB_P medulloblastoma cells.
Experiment [9] is described as follows: HDN33 neuroblastoma growth inhibition, cell-based, chromothripsis tumors, cisplatin or BGB combos (AID 1671450).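 Also: cells exposed to compound for four days; 0% = vehicle DMSO and 100% = cell killing by high DMSO.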 The following applies: HDN33 neuroblastoma cells, stronger effect = higher value.
The nature of experiment [10]: ICB984 medulloblastoma cell growth inhibition, synergistic combos for chromothripsis tumors, cisplatin or BGB combos (AID 1671451; call rule not given here;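 also: cells exposed for 96 hours before readout; 0% = vehicle DMSO and 100% = killing by high DMSO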). The following applies: ICB984 medulloblastoma cells, drug combinations, stronger effect = higher value.
Experiment [11] is described as follows: LFS_MB_1R medulloblastoma cell growth inhibition, synergistic combos for chromothripsis tumors, cisplatin or BGB combos (AID 1671452).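 Also: cells exposed for 96 hours before readout.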 The following applies: LFS_MB_1R medulloblastoma cells, stronger effect = higher value.
Experiment [12] can be described thus: HTB85 osteosarcoma cell growth inhibition, synergistic combos for chromothripsis tumors, BGB or cisplatin IC20 combos (AID 1671453).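 Also: cells exposed for 96 hours before readout; 0% = vehicle DMSO and 100% = high DMSO killing control.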 Particulars: HTB85 osteosarcoma cells, drug combinations, stronger effect = higher value.
Experiment [13] can be described thus: CRL2098 osteosarcoma cell growth inhibition, synergistic combos for chromothripsis tumors, BGB or cisplatin IC20 combos (AID 1671454).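 Also: cells exposed for 96 h before readout; 0% = vehicle DMSO and 100% = killing by high DMSO.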 The following applies: CRL2098 osteosarcoma cells, drug combinations, stronger effect = higher value.
A short description of experiment [14]: HD-MB03 medulloblastoma cell growth inhibition, synergistic combos for chromothripsis tumors, BGB or cisplatin IC20 combos (AID 1671455; in the data active = inhibition above about 83%;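 also: 0% = vehicle DMSO and 100% = high DMSO as cytotoxic control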). Particulars: HD-MB03 medulloblastoma cells, stronger effect = higher value.
Experiment [15] can be described thus: UWB1.289 ovarian carcinoma cell growth inhibition, synergistic combos for chromothripsis tumors, BGB or cisplatin combos (AID 1671456).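 Also: cells exposed to compound for four days; 0% = vehicle DMSO and 100% = killing by high DMSO.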 Particulars: UWB1.289 ovarian carcinoma cells, stronger effect = higher value.
Experiment [16] can be described thus: LFS_MB_2R medulloblastoma cell growth inhibition, synergistic combos for chromothripsis tumors, cisplatin combos (AID 1671457).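 Also: cells exposed to compound for four days before readout.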 Particulars: LFS_MB_2R medulloblastoma cells, stronger effect = higher value.
A short description of experiment [17]: MDA-MB-436 breast carcinoma cell growth inhibition, synergistic combos for chromothripsis tumors, BGB or cisplatin combos (AID 1671458; call rule not given here;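 also: cells exposed for 96 hours; 0% = vehicle DMSO and 100% = killing by high DMSO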). Particulars: MDA-MB-436 breast carcinoma growth inhibition, drug combinations, stronger effect = higher value.
The nature of experiment [18]: UWB1.289_BRCA1 ovarian cancer growth, cell-based, BGB or cisplatin combinations (AID 1671459). Particulars: UWB1.289 BRCA1 ovarian carcinoma, drug combinations, stronger effect = higher value.
Experiment [19] in a line: human astrocyte viability loss, single and combined drugs, cytotoxicity control for chromothriptic childhood tumor combination screen, cell-based, BGB or cisplatin IC20 combos (AID 1671460).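 Also: cells exposed to compounds for 96 hours before viability readout; 0% = vehicle and 100% = killing control.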 The following applies: Human astrocytes, drug combinations, stronger effect = higher value.
A short description of experiment [20]: growth inhibition of BT084 medulloblastoma cells, cell-based, ICGC_MB145, cisplatin and BGB IC40 combos (AID 1671461).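 Also: cells exposed to drugs for 96 hours; 0% = vehicle DMSO and 100% = high DMSO full killing control.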 Particulars: drug combinations, stronger effect = higher value.
Experiment [21] is described as follows: growth inhibition of RCMB18 medulloblastoma cells, cell-based, cisplatin and BGB IC40 combos (AID 1671462).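 Also: cells exposed to compound for four days.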 The following applies: stronger effect = higher value.
The nature of experiment [22]: growth inhibition of CRL1545 osteosarcoma cells, cell-based, cisplatin and BGB IC20 combos (AID 1671464).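 Also: cells exposed to compound for 96 hours before readout; 0% = vehicle DMSO and 100% = high DMSO killing control.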 The following applies: stronger effect = higher value.
The mark [23] stands for this setting: stronger effect = lower value, cell number ratio, induced over uninduced.
Setting [24] is: measured here: relative caspase fold change +Dox/-Dox.
The mark [25] stands for this setting: measured here: total cells with miR-34 induction, stronger effect = lower value.
[26] abbreviates: measured here: total cells without miR-34 induction.
[27] abbreviates: MELAS cybrid survival, CellTiter-Glo 48 h, stronger effect = higher value.
The mark [28] stands for this setting: Rieske KO mouse fibroblast survival, CellTiter-Glo 72 h.
[29] abbreviates: measured here: combination with BGB IC40, at 0.05 µM.
Setting [30] is: measured here: with BGB IC20 combination, at 0.5 µM.
Where [31] appears, read: measured here: with cisplatin IC20 combination, at 0.5 µM.
Setting [32] is: measured here: combination with cisplatin, at 0.5 µM.
The mark [33] stands for this setting: measured here: combination with cisplatin, at 5 µM.

Regarding `Cn1ncc(NC(=O)c2nc(-c3c(F)cccc3F)sc2N)c1N1CC[C@@H](N)[C@H](F)CC1`, the molecule was classed as inactive in experiment [1] and in experiment [2].

The AC50 is the concentration giving half of the maximal activity seen. For `CCCc1cc(C)[nH]c(=O)c1CNC(=O)c1cc(-c2ccc(N3CCN(C(C)C)CC3)nc2)cc2c1cnn2C(C)C`, the results for the AC50 in experiment [1], in experiment [3] and in experiment [2] were 26.3 µM (active), 20.9 µM (active) and 14.8 µM (active), respectively. Besides, the fold change is 0.939 (inactive) in experiment [4] (setting [23]) and 0.565 in [4] (setting [24]). Also, the cell count in experiment [4] (setting [25]) amounted to 6600; in [4] (setting [26]), 7030. Further, the figures for the z-score in experiment [5] (setting [27]) and in [5] (setting [28]) were 0.696 (inactive) and -0.809, respectively.

For the molecule `N#Cc1cccc(-c2c[nH]c3ncnc(N4CCOCC4)c23)c1`, the molecule was called inactive in experiment [1], in experiment [3] and in experiment [6].

As to `CN1C(=O)N(c2cc(Cl)cc(Cl)c2)C(=O)[C@]12CN(Cc1cc(C(=O)O)cs1)C[C@H]2c1ccc(C#N)cc1`, the molecule was classed as inactive in experiment [1] and in experiment [6].

As usually defined, the inhibition is the drop in the measured response relative to a control, in per cent. Take `Nc1nc(OCc2cc(Br)cs2)c2[nH]cnc2n1`: the call in experiment [1] and in experiment [6] was inactive. Besides, the fold change in [4] (setting [23]) was 0.799 (inactive); in [4] (setting [24]), 0.415. In addition, the cell count in [4] (setting [25]) was determined as 7150; in experiment [4] (setting [26]) it was 8940; in [7], 6820. In experiment [7], this molecule returned an SSMD of 3.47. Further, the plate-normalised HSF1 focus index in experiment [7] was 1.21 (inactive). Besides, the z-score was -0.686 (inactive) in experiment [5] (setting [27]) and -2.22 in experiment [5] (setting [28]). In addition, the inhibition in [8] (at 0.5 µM, stronger effect = higher value) is -8.6% (inactive); in experiment [8] (measured here: combination with BGB IC20, at 0.005 µM), 6.06%; in [8] (measured here: combination with BGB IC40, at 0.005 µM) it was -17.9%; in experiment [8] (setting [29]) it was -7.49%; in experiment [8] (measured here: combination with cisplatin, at 0.5 µM, stronger effect = higher value), -32.7%; in experiment [8] (measured here: combination with cisplatin, at 5 µM, stronger effect = higher value), 3.43%. For the same molecule, the inhibition in experiment [9] (BGB combo, at 5 µM) is -14.7%; in experiment [9] (at 0.5 µM) it was -12.4% (inactive); in experiment [9] (cisplatin combo, at 5 µM) it was -19.8%; in [9] (setting [30]) it was -15.1%; in [9] (setting [31]), -16.6%; in [9] (single agent, at 5 µM), -22.4%. Also, the inhibition in experiment [10] (BGB IC20 combo, at 0.005 µM) was -4.27%; in experiment [10] (BGB IC40 combo, at 0.005 µM), -37.5%; in experiment [10] (BGB IC40 combo, at 0.05 µM), -11.8%; in experiment [10] (at 0.5 µM), -22.3% (inactive); in experiment [10] (cisplatin combo, at 0.05 µM), -16.3%; in experiment [10] (cisplatin combo, at 0.5 µM), -26.5%. For the same molecule, the inhibition was -13.8% in [10] (cisplatin combo, at 5 µM); 4.33% in [10] (measured here: 5 uM single agent, at 5 µM); -20.5% (inactive) in experiment [11] (at 0.5 µM); -27% in experiment [11] (setting [29]); -33.3% in experiment [11] (setting [32]); -35.3% in experiment [11] (setting [33]). The inhibition in [12] (at 0.5 µM) was -18.8% (inactive); in experiment [12] (measured here: with BGB IC20, at 0.5 µM) it was -10.7%; in [12] (measured here: with BGB IC20, at 5 µM), -21.3%; in experiment [12] (measured here: with cisplatin IC20, at 0.5 µM) it was -23.3%; in [12] (measured here: with cisplatin IC20, at 5 µM) it was -10.7%; in [12] (single agent, at 5 µM), -17.4%. Further, the inhibition in experiment [13] (at 0.5 µM) was -32.8% (inactive); in experiment [13] (measured here: combination with BGB at IC20, at 0.5 µM), -25.4%; in [13] (measured here: combination with cisplatin at IC20, at 0.5 µM) it was -22.4%; in experiment [14] (at 0.5 µM), -4.96% (inactive); in experiment [14] (measured here: combo with BGB at IC20, at 0.5 µM), -7.38%; in experiment [14] (measured here: combo with cisplatin at IC20, at 0.5 µM), -2.87%. The inhibition in [15] (at 0.5 µM) was 7.84% (inactive); in experiment [15] (measured here: inhibition with BGB combination, at 0.05 µM), -1.57%; in experiment [15] (measured here: inhibition with cisplatin combination, at 0.05 µM), -17.8%; in [16] (at 0.5 µM), 18.8% (inactive); in experiment [16] (setting [32]), -4.84%; in experiment [16] (setting [33]), 6.55%. The inhibition is -3.23% (inactive) in experiment [17] (at 0.5 µM); 4.51% in experiment [17] (measured here: BGB combination, at 0.5 µM); 3.71% in [17] (measured here: BGB combination, at 5 µM); -3.58% in experiment [17] (measured here: cisplatin combination, at 0.5 µM); 5.35% in experiment [17] (measured here: cisplatin combination, at 5 µM); -10.7% in experiment [18] (BGB combination, concentration series, at 5 µM). For the same molecule, the inhibition was -6.34% (inactive) in [18] (at 0.5 µM); 8.18% in experiment [18] (cisplatin combination, concentration series, at 5 µM); -4.57% (inactive) in experiment [19] (at 0.5 µM); 2.71% in [19] (measured here: combo with BGB IC20, at 0.5 µM); -8.58% in experiment [19] (measured here: combo with cisplatin IC20, at 0.5 µM); -0.821% (inactive) in experiment [20] (at 0.5 µM). The inhibition was -10.5% in experiment [20] (cisplatin combination, at 0.5 µM); 2.83% in experiment [20] (cisplatin combination, at 5 µM); -9.82% in [20] (measured here: BGB IC40 combination 0.05 uM, at 0.05 µM); 4.08% in [20] (single agent, at 5 µM); -7.44% (inactive) in experiment [21] (at 0.5 µM); -2.67% in [21] (cisplatin combo, at 5 µM). The inhibition in experiment [21] (measured here: BGB IC40 combination, at 0.05 µM) is 1.72%; in experiment [21] (setting [32]) it was -25.9%; in experiment [21] (single agent, at 5 µM) it was -0.712%; in experiment [22] (at 0.5 µM) it was -8.12% (inactive); in [22] (setting [30]) it was -32.5%; in experiment [22] (setting [31]) it was 4.06%. The inhibition in experiment [22] (single agent, at 0.05 µM) was 5.05%; in experiment [22] (single agent, at 5 µM) it was -19.6%.
